# Source: PubChem BioAssay (NCATS)
# Records with an inconclusive call do not appear. Calls of active or inactive are those of the source. Unless noted, calls follow the shape of the dose curve; as a rule, active = well fitted curve in either direction with a large enough effect (not every such curve was filed as active); inconclusive = small, poorly fitted or top-dose-only effect, or another doubt; inactive = flat fitted curve, though single readings scatter.
# Key:
# [1] = target: Lysosomal acid glucosylceramidase (Homo sapiens) (UniProt P04062); test: Glucocerebrosidase-p2 (AID 348; in the data active = potency below about 10 µM; also: potency is read from the fitted curve at half-maximal effect); settings: purified GBA, blue fluorogenic substrate, 40 min
# Lysosomal acid glucosylceramidase (Homo sapiens), sequence (P04062 whole entry, looked up): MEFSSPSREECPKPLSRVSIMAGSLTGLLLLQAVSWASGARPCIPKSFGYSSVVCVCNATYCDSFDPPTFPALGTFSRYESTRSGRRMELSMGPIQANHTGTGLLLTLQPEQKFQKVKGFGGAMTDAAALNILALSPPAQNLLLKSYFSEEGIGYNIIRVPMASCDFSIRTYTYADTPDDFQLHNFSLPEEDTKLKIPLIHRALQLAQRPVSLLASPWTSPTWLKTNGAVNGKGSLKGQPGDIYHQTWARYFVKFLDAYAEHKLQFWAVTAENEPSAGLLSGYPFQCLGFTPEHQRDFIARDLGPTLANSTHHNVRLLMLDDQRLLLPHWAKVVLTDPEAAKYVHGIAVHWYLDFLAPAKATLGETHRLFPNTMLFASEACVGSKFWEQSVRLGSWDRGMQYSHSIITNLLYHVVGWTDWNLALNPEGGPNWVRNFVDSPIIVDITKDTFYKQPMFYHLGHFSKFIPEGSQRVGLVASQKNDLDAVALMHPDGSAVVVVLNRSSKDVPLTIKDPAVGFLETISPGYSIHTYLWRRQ
# In short: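 Compounds titrated from 0.6 nM upwards against 0.2 nM enzyme in pH 5.9 citric acid/KH2PO4, taurocholate, tween-20; blue fluorogenic substrate 80 uM, 40 min room temperature, stopped and read Ex 365/Em 440 for AC50.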
# [2] = AP1 Signaling Pathway (AID 357); settings: ME-180 AP-1-bla reporter, EGF-induced, beta-lactamase ratio, 5 h; at 7.69 µM (top of the series) unless noted;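 also: ME-180 reporter cells stimulated with EGF at its EC50 level; % is scaled to controls: 0 for no effect and ±100 for the full control effect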
# In short: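 Modulation of EGF-driven AP-1 transcription was assessed with a beta-lactamase reporter in ME-180 cells. Compound and EC50 EGF were co-incubated 5 hours at 37 °C before 2.5-hour CCF4 loading at room temperature and dual-emission reading.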
# [3] = target: Cytochrome P450 1A2 (Homo sapiens) (UniProt P05177); test: p450-cyp1a2 (AID 410; calls by dose curve; also: potency is read from the fitted curve at half-maximal effect;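 as to activity change, negative = inhibition: -100% = full effect of reference inhibitor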); settings: recombinant CYP1A2, luciferin-ME demethylation, luminescence; series mostly up to 57 µM
# Cytochrome P450 1A2 (Homo sapiens), sequence (P05177 whole entry, looked up): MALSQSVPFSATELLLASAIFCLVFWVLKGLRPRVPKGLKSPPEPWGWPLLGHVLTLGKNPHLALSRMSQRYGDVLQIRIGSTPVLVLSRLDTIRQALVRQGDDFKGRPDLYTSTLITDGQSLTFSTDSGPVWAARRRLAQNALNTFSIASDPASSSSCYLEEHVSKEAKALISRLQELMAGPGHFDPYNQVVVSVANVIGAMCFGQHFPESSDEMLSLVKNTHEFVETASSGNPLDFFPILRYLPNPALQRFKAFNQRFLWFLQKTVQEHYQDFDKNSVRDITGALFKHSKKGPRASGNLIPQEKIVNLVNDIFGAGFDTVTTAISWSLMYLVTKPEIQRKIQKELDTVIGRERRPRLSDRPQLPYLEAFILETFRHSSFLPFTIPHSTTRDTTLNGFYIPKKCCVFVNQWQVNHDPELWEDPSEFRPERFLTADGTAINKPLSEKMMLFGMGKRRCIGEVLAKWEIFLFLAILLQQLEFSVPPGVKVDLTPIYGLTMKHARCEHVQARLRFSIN
# In short: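 20nM CYP1A2 with 100uM Luciferin-ME (at Km) in 100mM KPO4; compound preincubated 10 min, NADPH regeneration added, 60 min at room temperature. Luciferin quantified by luminescence after detection reagent; normalized to 57 uM furafylline.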
# [4] = NFAT Signaling Pathway (AID 444); settings: Jurkat NFAT-bla M1, carbachol, beta-lactamase ratio, 5 h; at 7.69 µM (top of the series) unless noted;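 also: carbachol stimulus at about its EC50 of 1 µM final; % is scaled to controls: 0 for no effect and ±100 for the full control effect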
# In short: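 Jurkat cells with NFAT-driven β-lactamase reporter and co-expressed M1 receptor, stimulated with carbachol (final 1 uM, ~EC50), compound titration, 5 h at 37 °C. CCF4 loaded 1 h at RT; 460/530 nm ratio gave %activity and AC50.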
# [5] = Stat Signaling Pathway (AID 446); settings: ME-180 SIE beta-lactamase reporter, IL-6 stimulated, 5 h; at 7.69 µM (top of the series) unless noted;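 also: ME-180 cervical cancer cells given 40 pM IL-6 alongside compound; SIE-controlled beta-lactamase reporter measured as 460/530 nm FRET emission ratio; % is scaled to controls: 0 for no effect and ±100 for the full control effect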
# In short: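 Reporter line: ME-180 cervical carcinoma, SIE-beta-lactamase. Treatment: compound with 40 pM IL-6, 5 hrs, 37 C, in low-serum OPTI-MEM with 10 mM HEPES pH 7.3. Detection: 460/530 nm fluorescence.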
# [6] = target: Glucocorticoid receptor (Homo sapiens) (UniProt P04150); test: GR-EFC Redistribution (AID 451; calls by dose curve; also: potency is read from the fitted curve at half-maximal effect); settings: CHO-K1 GR-EFC translocation, beta-gal luminescence, 2 h
# Glucocorticoid receptor (Homo sapiens), sequence (P04150 whole entry, looked up, the tested form may be a part): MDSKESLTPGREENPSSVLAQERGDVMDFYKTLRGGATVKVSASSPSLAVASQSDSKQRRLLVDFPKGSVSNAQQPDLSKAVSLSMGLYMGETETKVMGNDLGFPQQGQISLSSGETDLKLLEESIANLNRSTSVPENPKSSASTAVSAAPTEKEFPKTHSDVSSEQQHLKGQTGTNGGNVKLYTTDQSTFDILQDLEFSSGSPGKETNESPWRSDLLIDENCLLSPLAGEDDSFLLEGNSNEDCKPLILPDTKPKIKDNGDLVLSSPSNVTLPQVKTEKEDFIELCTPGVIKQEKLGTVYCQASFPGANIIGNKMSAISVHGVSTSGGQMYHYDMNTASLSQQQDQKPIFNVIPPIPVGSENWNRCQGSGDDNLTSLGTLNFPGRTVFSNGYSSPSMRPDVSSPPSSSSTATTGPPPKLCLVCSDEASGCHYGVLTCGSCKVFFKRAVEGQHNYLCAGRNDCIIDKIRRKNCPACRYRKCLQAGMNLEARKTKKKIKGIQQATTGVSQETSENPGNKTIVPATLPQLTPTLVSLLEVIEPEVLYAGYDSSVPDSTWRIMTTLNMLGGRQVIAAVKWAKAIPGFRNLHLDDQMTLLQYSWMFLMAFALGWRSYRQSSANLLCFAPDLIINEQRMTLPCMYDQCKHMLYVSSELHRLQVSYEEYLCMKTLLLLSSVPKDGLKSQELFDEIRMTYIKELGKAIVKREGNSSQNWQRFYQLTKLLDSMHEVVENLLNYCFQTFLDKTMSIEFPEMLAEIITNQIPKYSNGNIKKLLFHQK
# In short: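 CHO-K1 cells expressing nuclear EA and GR-ED fragments of b-gal; compounds titrated up to 46 uM final, 2 h at 37 C. GR nuclear translocation read as complemented b-gal luminescence after 1 h RT detection.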
# [7] = target: Mitogen-activated protein kinase 10 (Mus musculus) (UniProt Q61831); test: JNK3 AlphaScreen Assay (AID 530); settings: JNK3 lysate, c-Jun phosphorylation; series mostly up to 57.1 µM;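 also: kinase came from lysate of stimulated human HepG2 cells; signal reports phosphorylation of biotinylated GST-cJun 1-79 at Ser73 with 10 µM ATP; % is scaled to controls: 0 for no effect and ±100 for the full control effect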
# In short: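 Pre-activated (IL-1β/TNFα) JNK3 in HepG2 lysates phosphorylates biotin-GST-cJun(1-79), 10 uM ATP; anti-phospho-cJun(Ser73) AlphaScreen read at room temperature, pH 7.6 Tris buffer. Compounds pre-incubated 15 min as titrations.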
# [8] = target: 3',5'-cyclic-AMP phosphodiesterase 4B (Homo sapiens) (UniProt Q07343); test: qHTS Assay for Inhibitors of PDE-IV (AID 607; active = well fitted activation curve with a large enough effect in the main read-out, with a control signal flat, not every such curve was filed as active; also: % of control where 0% means no effect); settings: HEK293 ACTOne CNG channel cells, membrane potential fluorescence; series mostly up to 22.9 µM
# 3',5'-cyclic-AMP phosphodiesterase 4B (Homo sapiens), sequence (Q07343 whole entry, looked up): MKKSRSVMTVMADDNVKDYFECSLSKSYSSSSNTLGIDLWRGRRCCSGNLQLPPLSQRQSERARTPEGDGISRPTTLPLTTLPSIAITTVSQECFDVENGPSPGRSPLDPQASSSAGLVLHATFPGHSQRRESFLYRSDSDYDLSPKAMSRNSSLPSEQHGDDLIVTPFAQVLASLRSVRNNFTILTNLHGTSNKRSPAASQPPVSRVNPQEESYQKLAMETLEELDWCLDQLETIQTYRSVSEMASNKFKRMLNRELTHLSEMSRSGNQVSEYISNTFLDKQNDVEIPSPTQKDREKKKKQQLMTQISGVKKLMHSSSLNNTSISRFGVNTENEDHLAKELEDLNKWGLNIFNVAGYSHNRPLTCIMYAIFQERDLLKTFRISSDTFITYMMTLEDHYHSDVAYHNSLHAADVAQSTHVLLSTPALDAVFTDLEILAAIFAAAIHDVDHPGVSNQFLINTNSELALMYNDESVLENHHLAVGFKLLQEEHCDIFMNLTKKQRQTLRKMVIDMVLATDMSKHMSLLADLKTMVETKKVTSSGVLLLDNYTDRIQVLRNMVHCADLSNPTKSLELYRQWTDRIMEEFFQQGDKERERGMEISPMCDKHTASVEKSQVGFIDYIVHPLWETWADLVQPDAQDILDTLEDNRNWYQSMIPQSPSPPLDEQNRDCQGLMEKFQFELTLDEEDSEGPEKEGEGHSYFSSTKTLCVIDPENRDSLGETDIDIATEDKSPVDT
# In short: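 Cell-based read-out of cAMP via a modified cyclic nucleotide-gated channel and membrane potential dye (535/590 nm) in HEK293 cells expressing PDE4 endogenously. Compounds tested up to 22.9 uM final; 100 uM RO 20-1724 reference.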
# [9] = qHTS Assay for Lipid Storage Modulators (AID 1519; calls by dose curve); settings: Drosophila S3 cells, BODIPY lipid droplet/cell ratio, laser cytometry, cells loaded with oleic acid; for activity change, negative = inhibition: at 57.5 µM (top of the series)
# In short: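 Cells seeded at 5,000 per well were treated with compounds over a concentration series and loaded with oleic acid (400 uM, as added). Lipid droplet fluorescence (488 nm excitation, 500-530 nm channel) was read by laser-scanning cytometry and normalized to 20 uM Triacsin C.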
# [10] = Primary qHTS for small molecule stabilizers of the endoplasmic reticulum resident proteome: Secreted ER Calcium Modulated Protein (SERCaMP) assay (AID 1508630; active = well fitted inhibition curve with a large enough effect; also: % is scaled to controls: 0 for no effect and ±100 for the full control effect); settings: SH-SY5Y GLuc-SERCaMP (Gaussia luciferase released on ER calcium loss) secretion, thapsigargin, luminescence; series mostly up to 38.4 µM
# In short: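 GLuc-SERCaMP-expressing SH-SY5Y cells, pretreated 16 h with compound, are challenged with thapsigargin to empty ER calcium stores; after 4 h, coelenterazine is added directly to the medium and luminescence is imaged.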
# [11] = measured here: cell count channel max response
# [12] = measured here: lipid channel max response
SMILES,Potency [1],"activity change, negative = inhibition [2]",Potency [3],"activity change, negative = inhibition [4]","activity, negative = inhibition [5]",Potency [6],outcome [7],Potency [8],"activity change, negative = inhibition [9]","max response [9, 11] [%]","max response [9, 12] [%]",Potency [10]
CC(C)NC(=O)N1CC[C@@]2(CCCN(C(=O)c3cccn3C)C2)C1,> 11.4 µM (inactive),12.3% (inactive),inactive,-8.88% (inactive),-1.46% (inactive),> 46 µM (inactive),inactive,inactive,3.5% (inactive),-17.7,-8.74,inactive
O=S(=O)(c1ccccc1)N1CCC2(CC1)CN(c1ncccn1)C2,> 11.4 µM (inactive),-2.52% (inactive),inactive,26.7% (inactive),-1.43% (inactive),> 46 µM (inactive),inactive,inactive,4.75% (inactive),14.7,20.8,inactive
COCC(=O)N1CCC[C@@]2(CCN(C(=O)Nc3ccc(OC)cc3)C2)C1,> 11.4 µM (inactive),-7.62% (inactive),inactive,11.4% (inactive),6.35% (inactive),> 46 µM (inactive),inactive,inactive,0.357% (inactive),1.93,5.76,inactive
CC(=O)N1CCC2(CC1)CN(Cc1ccccc1)C2,> 11.4 µM (inactive),9.85% (inactive),inactive,0.306% (inactive),-5.51% (inactive),> 46 µM (inactive),inactive,inactive,-0.469% (inactive),-1.63,-1.86,inactive
COc1ccccc1CN1CC2(CCN(S(C)(=O)=O)CC2)C1,> 11.4 µM (inactive),-11.2% (inactive),inactive,-7.23% (inactive),4.21% (inactive),> 46 µM (inactive),inactive,inactive,6.08% (inactive),11.6,24,inactive
FC(F)(F)c1cc(CN2CC3(CCNCC3)C2)cc(C(F)(F)F)c1,> 11.4 µM (inactive),-6.77% (inactive),inactive,10.6% (inactive),3.31% (inactive),> 46 µM (inactive),inactive,inactive,-2.16% (inactive),-18,-13.5,inactive
O=C(c1csnn1)N1CCC2(CC1)CCN(c1ncccn1)CC2,> 11.4 µM (inactive),-14.3% (inactive),inactive,1.39% (inactive),-5.07% (inactive),> 46 µM (inactive),inactive,inactive,4.97% (inactive),-0.155,6.88,inactive
CC(C)CN1CCC2(CC1)CCN(C(=O)c1csnn1)CC2,> 11.4 µM (inactive),-3.75% (inactive),inactive,-21.7% (inactive),-16.4% (inactive),> 46 µM (inactive),inactive,inactive,-1.92% (inactive),-3.14,-1.99,inactive
CC(=O)N1CCC2(CCN(Cc3cc(C(F)(F)F)cc(C(F)(F)F)c3)CC2)CC1,> 11.4 µM (inactive),-20.5% (inactive),15.8 µM (active),-19.4% (inactive),8.31% (inactive),> 46 µM (inactive),inactive,inactive,2.13% (inactive),6.37,10.7,inactive
O=C(Nc1cccc(F)c1)N1CC2(CCN(S(=O)(=O)c3ccccc3)CC2)C1,> 11.4 µM (inactive),-8.31% (inactive),inactive,22.6% (inactive),-14.1% (inactive),> 46 µM (inactive),inactive,inactive,-4.83% (inactive),-8.16,-11.8,inactive
COC(=O)N1CCC[C@@]2(CCN(C(=O)Nc3ccccc3)C2)C1,> 11.4 µM (inactive),-3.51% (inactive),12.6 µM (active),8.29% (inactive),-0.455% (inactive),> 46 µM (inactive),inactive,inactive,3.74% (inactive),-3.53,3.51,inactive
COc1ccc(NC(=O)N2CC3(CCN(S(C)(=O)=O)CC3)C2)cc1,> 11.4 µM (inactive),-11.2% (inactive),inactive,24.5% (inactive),5.18% (inactive),> 46 µM (inactive),inactive,inactive,4.64% (inactive),-10.6,-5.17,inactive
Cn1cccc1C(=O)N1CCC2(CCN(C(=O)Nc3cccc(F)c3)CC2)CC1,> 11.4 µM (inactive),-12.6% (inactive),inactive,15.8% (inactive),-3.96% (inactive),> 46 µM (inactive),inactive,inactive,6.54% (inactive),18.2,25.2,inactive
COCC(=O)N1CCC2(CC1)CN(Cc1cc(C(F)(F)F)cc(C(F)(F)F)c1)C2,> 11.4 µM (inactive),11% (inactive),25.1 µM (active),23.6% (inactive),-2.63% (inactive),> 46 µM (inactive),inactive,inactive,-7.21% (inactive),25.1,17.9,inactive
CN1CCCC2(CCN(C(=O)c3cccn3C)CC2)C1,> 11.4 µM (inactive),-4.17% (inactive),inactive,-4.14% (inactive),7.29% (inactive),> 46 µM (inactive),inactive,inactive,1.86% (inactive),11.8,16.9,inactive
Cc1noc(C)c1C(=O)N1CCC2(CCN(C(=O)NC(C)C)CC2)CC1,> 11.4 µM (inactive),-3.73% (inactive),5.01 µM (active),5.4% (inactive),3.31% (inactive),> 46 µM (inactive),inactive,inactive,4.44% (inactive),4.63,11.9,inactive
CN1CC[C@@]2(CCCN(C(=O)c3cccc(F)c3)C2)C1,> 11.4 µM (inactive),-5.96% (inactive),inactive,-2.53% (inactive),-8.35% (inactive),> 46 µM (inactive),inactive,inactive,3.45% (inactive),3.46,12.3,inactive
CS(=O)(=O)N1CCC2(CCN(C(=O)Nc3cccc(F)c3)CC2)CC1,> 11.4 µM (inactive),-2.81% (inactive),inactive,8.92% (inactive),-6.54% (inactive),> 46 µM (inactive),inactive,inactive,4.55% (inactive),4.7,11.5,inactive
COc1ccc(C(=O)N2CCC3(CC2)CN(C(=O)NC(C)C)C3)cc1,> 11.4 µM (inactive),-5.05% (inactive),inactive,12.7% (inactive),0.0305% (inactive),> 46 µM (inactive),inactive,inactive,-0.224% (inactive),-1.09,0.517,inactive
O=C(Nc1cccc(F)c1)N1CC2(CCN(C(=O)c3csnn3)CC2)C1,> 11.4 µM (inactive),-24.7% (inactive),inactive,16.8% (inactive),-8.23% (inactive),> 46 µM (inactive),inactive,inactive,5.27% (inactive),2.11,8.72,inactive
O=C(Nc1ccccc1)N1CC2(CCN(C(=O)c3ccco3)CC2)C1,> 11.4 µM (inactive),-2% (inactive),inactive,3.9% (inactive),4.13% (inactive),> 46 µM (inactive),inactive,inactive,5.54% (inactive),21.9,27.1,inactive
O=C(c1ccncc1)N1CCC2(CC1)CCN(C(c1ccccc1)c1ccccc1)CC2,> 11.4 µM (inactive),-0.963% (inactive),12.6 µM (active),-18.3% (inactive),5% (inactive),> 46 µM (inactive),inactive,inactive,2.53% (inactive),0.243,4.49,inactive
CS(=O)(=O)N1CCC2(CCCN(C(=O)Nc3ccccc3)C2)CC1,> 11.4 µM (inactive),-5.5% (inactive),15.8 µM (active),11% (inactive),3.16% (inactive),> 46 µM (inactive),inactive,inactive,1.48% (inactive),3.7,9.01,inactive
Cc1noc(C)c1C(=O)N1CCC[C@@]2(CCN(C(=O)NC(C)C)C2)C1,> 11.4 µM (inactive),-0.0457% (inactive),inactive,7.59% (inactive),-12.3% (inactive),> 46 µM (inactive),inactive,inactive,3.68% (inactive),13.4,18.4,inactive
COC(=O)N1CCC[C@@]2(CCN(C(=O)Nc3cccc(C#N)c3)C2)C1,> 11.4 µM (inactive),-12.4% (inactive),inactive,19.3% (inactive),6.31% (inactive),> 46 µM (inactive),inactive,inactive,6.94% (inactive),4.39,15.8,inactive
Cn1cccc1C(=O)N1CCC2(CC1)CN(C(=O)Nc1ccccc1)C2,> 11.4 µM (inactive),-4.26% (inactive),inactive,8.61% (inactive),-5.03% (inactive),> 46 µM (inactive),inactive,inactive,5.97% (inactive),8.17,14.5,inactive
COCC(=O)N1CCC2(CC1)CCN(c1ccccn1)CC2,> 11.4 µM (inactive),-16.4% (inactive),inactive,-3.68% (inactive),-8.73% (inactive),> 46 µM (inactive),inactive,inactive,2.07% (inactive),0.785,4.41,inactive
CC(C)NC(=O)N1CC2(CCN(S(=O)(=O)c3ccccc3)CC2)C1,> 11.4 µM (inactive),-9.04% (inactive),inactive,21.2% (inactive),-0.15% (inactive),> 46 µM (inactive),inactive,inactive,-7.9% (inactive),3.88,-2.51,inactive
